By inhibition is commonly meant the change of the read-out against control, counted positive when it falls.

Among all 330,000 compounds or so, about 10,000 (3%) were called active. Only a selection was taken, and actives are over-represented in it overall. A number with no mark means an inactive call.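 Rule for the calls: active = inhibition of at least 50% at 8 µM in the primary screen; inactive = the rest.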

Data on 90 molecules can be found in PubChem BioAssay AID485346 (Sanford-Burnham Center for Chemical Genomics, 2010).

Sequence of Protein Mdm4 (Homo sapiens) + E3 ubiquitin-protein ligase Mdm2 (Homo sapiens) (O15151 whole entry, looked up): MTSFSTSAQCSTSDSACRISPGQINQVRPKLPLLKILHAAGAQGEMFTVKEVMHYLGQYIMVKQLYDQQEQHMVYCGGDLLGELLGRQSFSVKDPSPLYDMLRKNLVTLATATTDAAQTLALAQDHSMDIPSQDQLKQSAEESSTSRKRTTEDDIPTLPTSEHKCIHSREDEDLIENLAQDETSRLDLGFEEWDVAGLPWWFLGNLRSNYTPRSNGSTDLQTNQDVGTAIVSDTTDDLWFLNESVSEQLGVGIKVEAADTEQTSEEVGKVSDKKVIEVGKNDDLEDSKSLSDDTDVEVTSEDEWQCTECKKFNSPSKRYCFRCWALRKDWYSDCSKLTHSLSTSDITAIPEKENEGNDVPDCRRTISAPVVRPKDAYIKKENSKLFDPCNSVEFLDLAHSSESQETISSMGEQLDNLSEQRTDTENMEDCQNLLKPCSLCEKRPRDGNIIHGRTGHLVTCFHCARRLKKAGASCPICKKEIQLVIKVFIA
Sequence of Protein Mdm4 (Homo sapiens) + E3 ubiquitin-protein ligase Mdm2 (Homo sapiens) (Q00987 whole entry, looked up): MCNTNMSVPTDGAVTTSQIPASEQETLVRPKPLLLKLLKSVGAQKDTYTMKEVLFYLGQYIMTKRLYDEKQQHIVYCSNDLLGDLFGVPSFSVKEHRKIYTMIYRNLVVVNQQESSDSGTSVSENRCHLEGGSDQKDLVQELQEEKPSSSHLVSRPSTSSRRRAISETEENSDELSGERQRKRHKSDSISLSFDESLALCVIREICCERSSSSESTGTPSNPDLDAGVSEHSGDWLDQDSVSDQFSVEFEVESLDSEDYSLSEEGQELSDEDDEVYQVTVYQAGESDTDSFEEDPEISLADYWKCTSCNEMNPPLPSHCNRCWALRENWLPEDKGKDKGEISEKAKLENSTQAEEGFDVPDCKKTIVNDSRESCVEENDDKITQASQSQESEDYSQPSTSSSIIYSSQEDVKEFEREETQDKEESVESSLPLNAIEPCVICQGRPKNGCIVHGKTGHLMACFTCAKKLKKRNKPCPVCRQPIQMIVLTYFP

The assay has as its target Protein Mdm4 (Homo sapiens) + E3 ubiquitin-protein ligase Mdm2 (Homo sapiens) (UniProt O15151+Q00987). Nature of the assay: disruptors of Mdm2/MdmX RING complex – cell-based, luminescence, split luciferase, SaOS-2, uHTS, primary screen (AID 485346). The note with it: SaOS-2 split-luciferase Mdm2/MdmX complementation, at 8 µM, stronger effect = higher value.
Take `Cc1nc(N2CCN(c3ccccn3)CC2)c2c(C)c(C(=O)Nc3ccc(F)cc3)sc2n1`: the inhibition was 35.2%.

In the case of `Cc1ccc(Cn2nnc3c(=O)n(CC(=O)N4CCCCC4)cnc32)cc1`, the inhibition was 8.92%.

Take `O=C1CSC(c2ccc(Cl)cc2)N1` (stereo not given): the inhibition is -16.7%.

With `CCCCOC(=O)c1ccc(N2C(=O)CC(N3CCN(C/C=C/c4ccccc4)CC3)C2=O)cc1` (stereo not given), the inhibition is 25.8%.

As to `Cc1c(C(=O)NCCN2CCOCC2)sc2nc(-c3ccc(F)cc3)cn12`, the inhibition is 7.76%.

Consider `c1csc(-c2nnc(COc3ccc4c(c3)OCO4)o2)c1`, for which the inhibition is -40.3%.

As for `CCCCCCCNC(=O)C1(CC2CC(c3cccc(Br)c3)=NO2)CCN(C(=O)c2cc(OCC)c(OCC)c(OCC)c2)CC1` (stereo not given), the inhibition was 18.1%.

With `Cc1cccc(NC(=O)NC(=S)NC(=O)c2ccccc2)c1`, the inhibition is -38.5%.

Take `CN(C)S(=O)(=O)c1ccc(N2CCCC2)c(C(=O)Nc2ccc(Br)cc2F)c1`: the inhibition is 16.4%.

Take `CC(Nc1nc(N2CCCC2)nc2ccccc12)c1ccccc1` (stereo not given): the inhibition is 70.8% (active).

Consider `Cc1ccc(-c2csc(-c3cc(C)on3)n2)cc1`, for which the inhibition was -47.3%.

In the case of `O=C(CN1C(=O)C2C3C=CC(C3)C2C1=O)Nc1nc(-c2ccccn2)cs1` (stereo not given), the inhibition is 33.1%.

As for `O=C(CN1CCOc2ccccc21)N1CCC(Cc2ccccc2)CC1`, the inhibition is 25.3%.

As for `Cc1ccc(C(=O)Nc2ccc(NC(=O)c3cccs3)cc2)c(C)c1`, the inhibition was -14.7%.

Regarding `COc1cc2c(cc1OC)CN(C(=O)c1cc(S(=O)(=O)N3CCCCC3)ccc1Cl)CC2`, the inhibition was 20.3%.

Take `COc1ccc(CCNC(=O)COC(=O)c2ncc(Cl)c(Cl)c2Cl)cc1OC`: the inhibition was 8.42%.

With `CCN(CC)CCC(c1ccc2c(c1)OCO2)c1c(OC)cc(OC)c2c(-c3ccccc3)cc(=O)oc12` (stereo not given), the inhibition was 76.1% (active).

`Cc1ccc(N(NC(=O)C(C)(C)O)C(=O)c2ccccc2)cc1C`: the inhibition was -3.58%.

As for `CCc1ccccc1NC(=O)[C@@H]1CCC(=O)N1C1OC(=O)c2c1ccc(OC)c2OC` (stereo not given in full), the inhibition is 18.1%.

For the molecule `Cc1nc2ccccc2nc(C)c1=NOCc1ccc(Cl)cc1Cl`, the inhibition was 22.9%.

`Cc1cc(-c2ccc(S(=O)(=O)N3CCc4ccccc4C3)s2)on1`: the inhibition was -2.71%.

As to `COC(=O)c1ccccc1NC(=O)C1CC(=O)N(c2ccc(OC)cc2)C1` (stereo not given), the inhibition was 15.5%.

For `CCCCn1ccnc1C(=O)c1cccc(S(=O)(=O)N2c3ccccc3CC2C)c1` (stereo not given), the inhibition was 55.3% (active).

`COCc1cc(C)nc(Nc2cc(C)ccc2C)c1C#N`: the inhibition is 17.9%.

In the case of `CC1CCCN(c2ccc(C(=O)NCCc3ccccc3)cn2)C1` (stereo not given), the inhibition was -61.6%.

As for `O=C(NCc1ccccc1)C1C(=O)N(Cc2ccccc2)C(=O)C1C1(O)CCCC1` (stereo not given), the inhibition was 13%.

Consider `O=C(Nc1ccc(N2CCN(C(=O)c3cccs3)CC2)cc1)c1cccnc1Cl`, for which the inhibition was -22.2%.

On to `Cn1c2ccccc2c(=O)c2c(O)cccc21`, for which the inhibition is 5.57%.

On to `CCNCCC(=O)N1c2ccccc2Sc2ccc(NC(=O)OCC)cc21`, for which the inhibition is 11.1%.

Consider `O=c1c2c(ncn1Cc1ccccc1)nc1n2CCC1`, for which the inhibition was 19.7%.

Consider `CCN(CC(=O)NC(C)C)C(=O)c1cc(S(=O)(=O)N2CCCCC2)ccc1N1CCCCC1`, for which the inhibition was 2.7%.

For the molecule `Cc1cnc(C(=O)OCC(=O)Nc2ccc(Cl)cc2Cl)cn1`, the inhibition is 21.4%.

In the case of `CN(C)c1ccc(-n2cccc2/C=C2/SC(=Nc3ccc(F)cc3)NC2=O)cc1`, the inhibition is 53.3% (active).

For the molecule `C#CCOCCOCCOCCNc1nc(N2CCN(C(=O)CCCCCCCCCCNC(=O)[C@H]([C@@H](C)CC)n3cc(CCCCN=C(N)N)nn3)CC2)nc(N2CCN(C(=O)CCCCCCCCCCNC(=O)[C@H](CO)n3cc(CCCSC)nn3)CC2)n1`, the inhibition was 12.1%.

Take `CCOC(=O)CSc1nncc2ccc(OC)c(OC)c12`: the inhibition was 0.893%.

As to `CC(C)[C@@H]1COC(c2cccc(C3=N[C@H](C(C)C)CO3)c2)=N1`, the inhibition is -13.9%.

In the case of `O=C(NN1CCOCC1)c1cccc(F)c1`, the inhibition was 6.11%.

Take `CC1=C(C(N)=O)C(c2ccc(F)cc2)n2nc(CCCO)nc2N1` (stereo not given): the inhibition is 1.82%.

Consider `CCOC(=O)CCCNC(=O)COC(=O)c1cc(Br)c(Br)s1`, for which the inhibition is 12%.

Regarding `Cc1[nH]nc(-c2ccc(OCc3cnn(-c4ccccc4)c3)cc2O)c1Oc1ccc(Cl)cc1`, the inhibition was 68.4% (active).

Regarding `O=C(CCCN1C(=O)/C(=C/c2cccs2)SC1=S)Nc1ccc(O)cc1`, the inhibition is 62.6% (active).

As to `CCOC(=O)c1ccc(NC(=O)c2nc[nH]c2C(=O)N[C@@H](CCCCNC(=O)OC(C)(C)C)C(=O)OC(C)(C)C)cc1`, the inhibition was 53.6% (active).

Take `O=C(Nc1cc2c3c(c1)C1CCCC1CN3CC1CCCC21)c1ccc([N+](=O)[O-])cc1` (stereo not given): the inhibition was 14.3%.

On to `O=C(NC(=S)Nc1ccc2oc(=O)ccc2c1)c1ccc(-c2cccc(Cl)c2Cl)o1`, for which the inhibition was 80.7% (active).

As to `C#CCOCCOCCOCCNc1nc(N2CCN(C(=O)CCCCCCCCCCNC(=O)[C@H](CCCCN)n3cc(C)nn3)CC2)nc(N2CCN(C(=O)CCCCCCCCCCNC(=O)[C@H](CO)n3cc(CCCSC)nn3)CC2)n1`, the inhibition is 52.3% (active).

Consider `Cc1ccc(OCc2nnc(NC(=O)OCC(C)C)s2)cc1`, for which the inhibition was -16.4%.

As for `COc1cccc(OCc2nnc3n2N=C(c2ccccc2)C(CC(=O)O)S3)c1` (stereo not given), the inhibition was -4%.

`O=C(NCC#CCSc1nnc(-c2cccc3ccccc23)o1)c1cccs1`: the inhibition is 81.5% (active).

Take `O=C(CN1CCOCC1)Nc1cccc([N+](=O)[O-])c1`: the inhibition was 14.4%.

On to `COc1ccc(S(=O)(=O)N2CCCC(C(=O)Nc3ccc(NC(=O)c4ccccn4)cc3)C2)cc1` (stereo not given), for which the inhibition is -15.5%.

Turning to `C=CCN(CC=C)S(=O)(=O)c1ccc(C(=O)Nc2sc3c(c2C(N)=O)CCCCC3)cc1`, the inhibition is 92.8% (active).

For the molecule `COc1ccccc1N1CCN(S(=O)(=O)c2ccc(Cl)cc2)CC1`, the inhibition is 0.916%.

With `O=C(OCC(=O)N1CCN(C(=O)c2ccco2)CC1)c1c(Cl)cccc1Cl`, the inhibition was 2.03%.

On to `Cc1ccc(N(Cc2cc(=O)[nH]c3ccccc23)C(=O)CCl)cc1`, for which the inhibition is 100% (active).

Regarding `Cc1cc(C(=O)NC2CCCc3c2cnn3-c2cccc(C)c2C)c(C)o1` (stereo not given), the inhibition is 68% (active).

With `COc1ccc(-c2nn(-c3ccccc3)cc2/C=N/Nc2ccccn2)cc1OC`, the inhibition was 34.3%.

With `O=C(NNC1=C(C(=O)C(F)(F)F)CCC1)c1ccncc1`, the inhibition is 8.09%.

As to `COc1ccc([C@@H]2[C@@H]3C(=O)N(C(C)(C)C)C(=O)[C@@H]3[C@]3(Cc4ccccc4)C(=O)N(c4cccc(Br)c4)C(=O)N23)cc1`, the inhibition was 37.8%.

Take `Cc1nn(CC(=O)NCCc2ccccc2)c(=O)c2cc3occc3n12`: the inhibition was 19%.

As for `CCCCN1CCNC1=S`, the inhibition was 27%.

Regarding `CCCCC(O)(CCCC)C(=O)NN(C(=O)CCl)c1ccccc1`, the inhibition was 87.3% (active).

In the case of `COc1ccc(COC(=O)NC(C(=O)O)c2ccccc2)cc1` (stereo not given), the inhibition is 7.43%.

`CC(=O)CCS(=O)(=O)c1ccc(C)c(C)c1`: the inhibition was 2.16%.

For `CCC(C)NC(=O)c1ccc(N2CCC3(CC2)OCCO3)c([N+](=O)[O-])c1` (stereo not given), the inhibition was 10.6%.

As for `CCN(CC)C(=O)c1nc[nH]c1C(=O)N(C)Cc1ccccc1`, the inhibition is -2.16%.

Turning to `CC(NC(=S)Nc1ccccc1)C(c1cccs1)N1CCOCC1` (stereo not given), the inhibition is -20.7%.

Regarding `CC(C)c1nc(CNC(=O)CC2C(=O)NCCN2Cc2ccoc2)cs1` (stereo not given), the inhibition is 17%.

`COCCn1c(C)cc(C(=O)CN2c3cccc4cccc(c34)S2(=O)=O)c1C`: the inhibition is 5.95%.

With `Cc1cccc([C@H]2[C@@H]3C=CC[C@@H](C)[C@@H]3C(=O)N2Cc2ccccc2)c1`, the inhibition was 16.7%.

Consider `Cc1[nH]n(-c2ccc([N+](=O)[O-])cc2)c(=O)c1C=NCCN1CCN(C(=O)c2ccccc2F)CC1`, for which the inhibition is -5.19%.

With `Cc1cc(O)c(C(=O)/C=C/c2c(F)c(F)c(F)c(F)c2F)c(=O)o1`, the inhibition was 8.23%.

As to `COc1ccc(C)cc1NC(=O)c1cc(-c2ccccc2)nc2c1cnn2C(C)C`, the inhibition is 11.5%.

Regarding `Cn1c2c(c(=O)n(C)c1=O)C(c1cccc(F)c1)C(C#N)=C(N)O2` (stereo not given), the inhibition was -0.62%.

For `COc1ccc(-c2[nH]ncc2CN(C)Cc2c(C)n[nH]c2C)c(OC)c1`, the inhibition is 15.3%.

Take `COc1ccccc1N1CCN(c2ncnc3sc(C)c(-c4ccccc4)c23)CC1`: the inhibition is 69.2% (active).

For the molecule `Cc1ccc(C)c(OCCC(=O)OCC(=O)NC(=O)NCc2ccccc2)c1`, the inhibition is 6.63%.

For the molecule `CCOc1ccc(CCNC(=O)CSc2cc(=O)n(C)c3ccc(Cl)cc23)cc1OCC`, the inhibition is 4.16%.

Take `N#CCC(=O)N/N=C/c1cn(Cc2ccc3ccccc3c2)c2ccccc12`: the inhibition is 67.9% (active).

`CCCCCCCCCCOC(=O)Cn1c(COc2cccc(OC)c2)[n+](C)c2ccccc21`: the inhibition was 61.7% (active).

Take `O=C(Cc1nc2ccccc2[nH]c1=O)c1ccc(Cl)cc1`: the inhibition was -186%.

`COc1ccc(Cl)cc1C(=O)Nc1ccc(N(C)C(C)=O)cc1`: the inhibition was 1.34%.

As to `CCSc1nc(=S)n(CC)c(C)c1C(C)=O`, the inhibition was 14.7%.

Take `CCc1ccc(CN(C)C(C)C(=O)Nc2ccc(S(=O)(=O)N3CCCC3)cc2)cc1` (stereo not given): the inhibition was 20.1%.

With `COc1ccc(CNc2nc(NCc3ccc(OC)cc3)c3ncn(C4CCCC4)c3n2)cc1`, the inhibition was 60.8% (active).

With `O=C(COC(=O)c1cccnc1Cl)Nc1ccc(S(=O)(=O)N2CCOCC2)cc1`, the inhibition is 5.66%.

For the molecule `COc1ccc(/C=C/C(=O)N2CCCC2)cc1OC`, the inhibition is 5.87%.

For the molecule `C[C@@H]1CC[C@]2(O[C@@H](CCO)C[C@H](O)[C@H]2O)O1`, the inhibition was 16.3%.

With `O=C(NCCCCO)C(F)(F)C(F)(F)C(F)(F)C(=O)NCCCCO`, the inhibition is -22.9%.

In the case of `Cc1ccc(-n2[nH]c(C)c(/C=N/NC(=O)c3cccc([N+](=O)[O-])c3)c2=O)cc1C`, the inhibition was 72.5% (active).

Consider `CC#CC[N+](C)(C)CCCCCC`, for which the inhibition is -0.896%.
